Screening data deposited in PubChem by National Center for Advancing Translational Sciences (NCATS).
Sm TGR inh: qHTS Assay for the Inhibitors of Schistosoma Mansoni Peroxiredoxins; purified TGR, DTNB reduction, TNB absorbance 405 nm; actives 3% (n = 360,000); Potency, µM (titrated, usually from 114 µM), inactives show at the top dose activity change, negative = inhibition, usual class: inhibitors; Schistosoma mansoni thioredoxin glutathione reductase (TGR), Q962Y6; note: potency is the fitted concentration of half-maximal effect; % is set by controls: 0 for no effect and ±100 for the full control effect; nearly all actives have a fitted effect of over 60% in size
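First, TGR (20 nM dispensed) and NADPH were mixed with compound. Second, a 15 min room-temperature incubation followed. Third, further NADPH and then DTNB were added to start the reaction. Finally, TNB absorbance was monitored kinetically.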
Shiga toxin inh: A qHTS for Small Molecule Inhibitors of Shiga Toxin; Vero cells, Shiga toxin protein synthesis inhibition reporter; inhibition, % at 38.7 µM; actives 9.2% (n = 290,000); AID 2315, 2010; in the data active = inhibition mostly above about 28%, no sharp cut-off; inactive = mostly below about 43%; note: 0% is about no effect
Pf growth 96h: Primary qHTS for delayed death inhibitors of the malarial parasite plastid, 96 hour incubation | P. falciparum luciferase reporter growth, 96 h | Potency, µM (series often up to 28.7 µM), for the others: at the top dose activity change, negative = inhibition, actives largely listed as inhibitors | actives 6.9% (n = 320,000); note: potency is the fitted concentration of half-maximal effect; % is set by controls: 0 for no effect and ±100 for the full control effect
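Two-generation exposure (96 h) targets delayed-death phenotype. Reporter parasites carrying integrated firefly luciferase, in red cells at 2% hematocrit and 0.05% parasitemia final, kept at 37 C, 5% CO2; luminescence loss indicates inhibition.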
Pf growth 48h: Primary qHTS for delayed death inhibitors of the malarial parasite plastid, 48 hour incubation. P. falciparum luciferase growth in erythrocytes, 48 h. Potency, µM (doses to about 28.7 µM), without a hit: at the top dose activity change, negative = inhibition, most hits filed as inhibitors. actives 5.9% (n = 310,000). AID 504832, 2011; note: potency is the fitted concentration of half-maximal effect; % is set by controls: 0 for no effect and ±100 for the full control effect
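First compound was added to culture medium, then infected red cells at 0.1% parasitemia and 2% hematocrit (final). After incubation at 37 C under 5% CO2, luciferase detection reagent was dispensed and light output recorded.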
Cycloheximide cs: Cycloheximide Counterscreen for Small Molecule Inhibitors of Shiga Toxin; cell reporter, cycloheximide protein synthesis inhibition counterscreen; max response, %; actives 12% (n = 300,000); in the data active = max response mostly above about 13%, no sharp cut-off; inactive = mostly below about 14%; note: read at 38.3 µM for the half of the compounds with a filed dose; 0% is about no effect
NS1 inh: qHTS Assay for Inhibitors of Influenza NS1 Protein Function; Potency, µM (top dose mostly 46.1 µM), without a hit: at the highest dose activity, positive = more growth; actives 0.4% (n = 270,000); calls by dose curve; note: potency is the fitted concentration of half-maximal effect; actives are rising curves; nearly all actives have a fitted effect of over 50% in size
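OD600 was taken as the measure of yeast growth restored by compound in an NS1-expressing S. cerevisiae strain. Cells had been washed out of glucose medium and diluted 1:100 into galactose -URA medium, pH 6.0.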
* = called active by the depositor; ? = inconclusive; · = no result given; [ ] = remark or other dose. Hits are enriched below; roughly 21% of the tested compounds scored in any of these assays. Unless noted, calls come from the whole dose curve; as a rule, active = well fitted curve in the direction sought with a large enough effect; inconclusive = small, poorly fitted or top-dose-only effect, or another doubt; inactive = no such curve, though single readings can be large; an effect the other way counts as inactive or inconclusive.

SMILES	Sm TGR inh	Shiga toxin inh	Pf growth 96h	Pf growth 48h	Cycloheximide cs	NS1 inh
CSCc1cc(N(C)C)nc(SCc2ccc(Cl)c(Cl)c2)n1	2.4%	-25.4	?	10.4µM*	-8.5	-12.4%
CCOC(=O)C1CCN(C(=O)Cn2nc(CC)n3c(cc4sccc43)c2=O)CC1	3.6%	·	·	·	·	·
CN1/C(=C\C(=O)COC(=O)c2ccc(O)c(O)c2)C(C)(C)c2ccccc21	-2.6%	-4.0	11.4%	-10.9%	-3.5	·
CCOCCCNC(=O)C(c1ccc(Cl)cc1)N(Cc1ccc2c(c1)OCO2)C(=O)c1ccc(NC(C)=O)cc1 (configuration not stated)	24.9%	·	·	·	·	·
O=C(OCc1ccc(Cl)cc1Cl)c1cccnc1Cl	0.0%	10.2	70.1%	1.8%	-0.4	-47.2%
O=C(Nc1cccc(-c2cn3cccnc3n2)c1)c1ccco1	-31.9%	29.3	?	-15.2%	24.2*	-10.0%
COc1ccccc1NC(=O)Cn1nnc(-c2ccccc2NC(=O)c2cnccn2)n1	0.6%	-6.1	-7.0%	19.2%	-0.7	·
C=CCn1cnc2c(c1=O)c1nc3ccccc3nc1n2/N=C/c1cccc(OC)c1OC	-9.9%	-20.2	-10.1%	?	-2.5	?
COc1ccc(OCC(=O)Nc2ccc(NC(=O)c3cccs3)cc2)cc1	5.2%	26.5	16.5%	-4.0%	8.0	-19.7%
COc1ccc(C(=O)NC(=S)Nc2ccc(S(N)(=O)=O)cc2)cc1	?	35.3	?	0.0%	17.6*	-4.5%
Cn1c(SCCCC(=O)c2ccccc2)nnc1-c1ccncc1	0.0%	26.8	-1.2%	-17.4%	-4.1	2.2%
NC(=O)N=Nc1c(O)[nH]c2ccc([N+](=O)[O-])cc12	0.0%	-2.4	-19.8%	7.9%	0.8	-1.5%
Cc1ccc(CNC(=O)CCCn2c(=O)[nH]c3ccc(Br)cc3c2=O)cc1	2.8%	·	·	·	·	·
CCOc1ccc(CN2CCN(Cc3c(C)nn(CC)c3C)CC2CCO)cc1 (configuration not stated)	?	6.4	14.3%	-18.4%	-2.2	-1.5%
CN(CCC#N)C(=O)c1cc2c(s1)-c1ccccc1SC2	-0.7%	80.6*	165.1%	152.6%	51.7*	-1.7%
Cc1cc(NC(=O)NC(=O)c2cccc(OC(F)(F)C(F)F)c2)n[nH]1	-2.8%	68.8*	?	104.3%	26.6*	6.9%
CCOC(=O)c1ccccc1NC(=O)CSc1ncc(CO)n1Cc1ccc(C)cc1	-8.4%	·	·	·	·	·
CN1CCN(c2nc(-c3ccccc3)ncc2S(=O)(=O)c2ccccc2)CC1	·	6.6	?	?	-4.1	-2.1%
Cc1nc(NC(=S)NC(=O)c2ccccc2)sc1C(=O)N(C)C	-3.0%	34.4	43.6%	·	21.7*	-16.4%
CC(=O)c1ccc(Nc2nc(C)cc(C)n2)cc1	-2.9%	95.0	?	107.1%	28.2*	-10.7%
C=CCOc1ccc(/C=N/NC(=O)C(=O)Nc2ccccn2)cc1OC	-2.3%	31.1	4.15µM*	6.6%	12.3*	11.6%
CCC(CC)C(=O)Nc1nnc(SCC(=O)NC2CC2)s1	-7.8%	-12.3	11.0%	17.2%	-2.2	3.9%
C=CCN(C(=O)Cc1cccs1)c1nc(-c2ccc(S(C)(=O)=O)cc2)cs1	-23.4%	72.8*	-29.9%	10.3%	20.9*	20.5%
Cc1ccccc1OCC(=O)Nc1nnc(SCc2cc(=O)n3cc(Cl)ccc3n2)s1	3.4%	·	·	·	·	·
COc1ccc(Cl)cc1N1C(=N)SCC1=O	0.0%	-3.8	19.7%	27.8%	-2.6	2.7%
SMILES	Sm TGR inh	Shiga toxin inh	Pf growth 96h	Pf growth 48h	Cycloheximide cs	NS1 inh
O=C(Nc1c(-c2ccccc2)nc2ccccn12)c1cccc(F)c1	0.0%	16.6	4.5%	18.9%[0.00184 µM]	-4.4	-1.4%
Cc1ccc[n+](CC(=O)/C=C2\N(C)c3ccccc3C2(C)C)c1	-13.0%	-3.8	0.37µM*	?	-5.9	10.8%
COC(=O)N1CCN(c2ccc(OC)cc2)CC1	12.2%	-19.3	·	18.4%	9.4*	0.6%
Nc1nc(NC2CC2)c2ncn([C@H]3C=C[C@@H](CO)C3)c2n1	·	·	45.1%	60.5%	·	·
CCCCN(C)CCNC(=S)Nc1ccc2nc(N3CCN(CC)CC3)cc(C)c2c1	3.9%	8.4	?	2.33µM*	-2.4	-1.4%
Cc1ccc(C=Nc2ccccc2C(N)=O)s1	-11.9%	-3.5	51.0%	10.3%	13.5	-2.1%
COc1cccc(-n2nnnc2SCC(=O)Nc2ccccc2OC)c1	-20.9%	-5.8	9.28µM*	18.2%	-0.7	3.8%
COc1ccc(C2(C)CC(=O)NC2=O)cc1 (configuration not stated)	-2.9%	15.7	25.5%	-7.1%[0.00184 µM]	0.3	1.7%
Oc1ccc(CNC2CCCCC2)cc1	27.9%	-10.4	·	11.7µM*	-3.6	-0.3%
CCCCn1cc(S(=O)(=O)c2ccccc2)c(=O)c2cc(F)c(N3CCN(CCC)CC3)cc21	0.0%	·	·	·	·	·
O=S(=O)(NC(=S)NC1CCCCC1)c1ccc(Br)cc1	22.4µM*	14.5	29.9%	0.7%	-1.7	·
CCCOC(=O)c1ccc(NC(=O)c2nc3nc(C)cc(C)n3n2)cc1	-0.6%	17.9	?	?	12.1	·
CCC(Sc1ncccc1C(=O)Oc1ccccc1Cl)C(=O)Nc1ccccc1OC (configuration not stated)	1.0%	·	·	·	·	·
O=C(Nc1ccncc1)Nc1ccc(F)c(Cl)c1	-2.9%	30.5	20.3%	3.29µM*	14.8	3.4%
Cc1cc(NC(=O)c2cc(C3CC3)on2)n(-c2ccccc2)n1	-9.3%	12.1	2.62µM*	13.2%	-1.1	-21.8%
CC(=O)Nc1ccc(S(=O)(=O)NCc2ccc(C(=O)NCc3ccc(Cl)cc3)cc2)cc1	1.5%	4.6	?	·	-6.3	-1.0%
CCc1ccc(C(=O)O)cc1	6.0%	9.2	-4.1%	-1.1%	0.9	-3.1%
COc1ccc(C(=O)Nc2ccc3c(c2)nc2n3CCSC2)cc1	-2.9%	86.0*	56.4%	?	44.7*	-4.7%
CCOc1cc(C=C2C(=O)c3ccccc3C2=O)ccc1OCC(=O)Nc1ccc(C)cc1	0.6%	0.6	?	?	8.4	1.3%
N=C1C(c2ccccc2)=C(O)CN1CCCO	3.9%	2.7	14.7µM*	?	-3.4	·
c1ccc(-c2nccc(-c3ccc4c(c3)OCO4)n2)cc1	3.0%	70.2*	38.8%	116.9%	54.7*	-2.6%
N/C(=N\OC(=O)c1cccc(Br)c1)c1ccccc1	11.3%	59.4*	41.3%	61.7%	26.6*	-4.1%
CCCOC(=O)c1ccc(Nc2cc(C)nc3ncnn23)cc1	-29.1%	12.1	-18.7%	8.28µM*	-0.8	-16.0%
O=C(NC1CCN(C(=S)Nc2ccccc2Cl)CC1)C1CCCCC1	1.0%	-4.1	3.8%	-15.7%	2.7	5.0%
CCOc1ccc(N(C)S(=O)(=O)c2ccc(-c3cc(C)no3)s2)cc1	2.2%	13.9	?	?	1.4	-6.0%
COC(=O)[C@H](CCSC)NC(=O)c1ccc(NC[C@@H](N)CS)cc1-c1ccccc1	·	5.6	·	·	-8.5	·
